The record followed here is the supplement of paper PMC12532568.

Structures can show the parent of a compound that is named as a salt.

The test system of the assay is Danio rerio larvae Tg(actc1b:ZsGreen-LC3), 3 dpf. Put plainly: LC3 puncta relative area vs vehicle, with NH4Cl (autophagic flux) (log2 fold change); higher = more autophagy. Conditions: 10 µM; treatment time 16 h; NH4Cl: + 100 mM, 4 h. Here is the method: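 Transgenic Tg(actc1b:ZsGreen-map1lc3) zebrafish larvae (2 dpf) were treated for 16 h with Tocris library compounds at 10 µM (n = 12 larvae per compound). Skeletal-muscle LC3 puncta area relative to body area was measured by high-content confocal imaging before and after 4 h of 100 mM NH4Cl (autophagic flux), normalised to vehicle (DMSO), and reported as log2 fold change.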
In the case of `CC(C)CC(NC(=O)OCC1c2ccccc2-c2ccccc21)C(=O)O` (stereo not given), the “LC3 puncta (log2)” value was 0.569.

As for `CC(C)(C)NC[C@H](O)COc1nsnc1N1CCOCC1` [(S)-Timolol maleate], the “LC3 puncta (log2)” value was found to be 0.785.

As for `CCOC(=O)C1=C(C)NC(C)=C(C(=O)OC)C1c1cccc([N+](=O)[O-])c1` (stereo not given) [Nitrendipine], the “LC3 puncta (log2)” value was found to be 0.513.

For `O=C(O)c1cc(=O)c2c(Cl)cc(Cl)cc2[nH]1` [5,7-Dichlorokynurenic acid], the “LC3 puncta (log2)” value was determined as 0.00257.

On to `N=C(N)SCCc1c[nH]cn1` [Imetit dihydrobromide], for which the “LC3 puncta (log2)” value turned out to be 0.713.

In the case of `O=C1CN(/N=C/c2ccc(-c3ccc([N+](=O)[O-])cc3)o2)C(=O)N1` [Dantrolene, sodium salt], the “LC3 puncta (log2)” value came to 0.404.

For `COCCOC(=O)C1=C(C)NC(C)=C(C(=O)OC(C)C)C1c1cccc([N+](=O)[O-])c1` (stereo not given) [Nimodipine], the “LC3 puncta (log2)” value came out at 0.885.

For the compound `Cc1noc(NS(=O)(=O)c2ccc(N)cc2)c1C` [Sulfisoxazole], the “LC3 puncta (log2)” value came out at 0.483.

Turning to `CC[C@@H]1C(=O)OC[C@@H]1Cc1cncn1C` [Pilocarpine hydrochloride], the “LC3 puncta (log2)” value was 0.652.

With `CCc1nc(N)nc(N)c1-c1ccc(Cl)cc1` [Pyrimethamine], the “LC3 puncta (log2)” value came to 0.578.

For the compound `c1ccc2sc(N3CCN(Cc4ccc5c(c4)OCO5)CC3)nc2c1` [2-[1-(4-Piperonyl)piperazinyl]benzothiazole], the “LC3 puncta (log2)” value is 0.593.

For the compound `O=C(O)C1=CCCNC1` [Guvacine hydrochloride], the “LC3 puncta (log2)” value is 0.136.

Take `c1ccc(CN(CC2=NCCN2)c2ccccc2)cc1` [Antazoline hydrochloride]: the “LC3 puncta (log2)” value came to 0.684.

`CC(=O)N1CCN(C)CC1` [1-Acetyl-4-methylpiperazine hydrochloride]: the “LC3 puncta (log2)” value turned out to be 0.372.

Take `NC(=O)CCCCn1ccc(NC(N)=NCC(F)(F)F)n1`: the “LC3 puncta (log2)” value stood at 0.72.

Consider `N=C(N)S/C=C\C(=O)O` [ZAPA sulfate], for which the “LC3 puncta (log2)” value is 0.0813.

In the case of `CC(C)[N+]1(C)[C@@H]2CC[C@H]1C[C@@H](OC(=O)C(CO)c1ccccc1)C2` (stereo not given in full) [Ipratropium bromide], the “LC3 puncta (log2)” value turned out to be 0.284.

Take `O=C(O)C1=CCNCC1` [Isoguvacine hydrochloride]: the “LC3 puncta (log2)” value worked out at 0.468.

Turning to `O=[N+]([O-])c1cccc2cn[nH]c12` [7-Nitroindazole], the “LC3 puncta (log2)” value worked out at 0.507.

In the case of `O=C(O)c1cccnc1C(=O)O` [Quinolinic acid], the “LC3 puncta (log2)” value came to 0.453.

`Clc1cccc(Nc2nnc(-c3ccccc3)c3ccccc23)c1`: the “LC3 puncta (log2)” value turned out to be 0.446.

With `O=C1c2ccccc2CCC1CNCCc1ccc(O)cc1` (stereo not given) [HEAT hydrochloride], the “LC3 puncta (log2)” value was 0.616.

As for `CCN(CC)CCOC(=O)C1(c2ccc([N+](=O)[O-])cc2)CCCC1` [Nitrocaramiphen hydrochloride], the “LC3 puncta (log2)” value is 0.825.

For the compound `Nc1cc(N2CCCCC2)nc(N)[n+]1[O-]` [Minoxidil], the “LC3 puncta (log2)” value came out at 0.501.

On to `COc1ccc2[nH]c(-c3ccccc3)c(CCNC(C)=O)c2c1` [2-Phenylmelatonin], for which the “LC3 puncta (log2)” value stood at 0.594.

With `CN1CCN(C2=Cc3ccccc3Oc3ccc(Cl)cc32)CC1`, the “LC3 puncta (log2)” value was 0.934.

For the compound `CC(=O)NCC(=O)N[C@H](CCC(=O)O)C(=O)O` [N-Acetylglycyl-D-glutamic acid], the “LC3 puncta (log2)” value amounted to 0.237.

`O=C1CC2(CCCC2)CC(=O)N1CCCCNCC1COc2ccccc2O1` (stereo not given): the “LC3 puncta (log2)” value was -0.368.

For `COc1ccccc1N1CCN(CC(O)COc2cccc3ccccc23)CC1` (stereo not given) [Naftopidil dihydrochloride], the “LC3 puncta (log2)” value worked out at 0.195.

Regarding `CC(C)Oc1ccc2c(=O)c3cc(C(=O)O)ccc3oc2c1`, the “LC3 puncta (log2)” value is 0.814.

`c1ccc(CN2CCC3(CCc4ccccc43)CC2)cc1` [L-693,403 maleate]: the “LC3 puncta (log2)” value came to 0.655.

As to `CC1=C(/C=C/C(C)=C/C=C/C(C)=C/C(=O)O)C(C)(C)CCC1` [Retinoic acid], the “LC3 puncta (log2)” value worked out at 1.64.

Turning to `CC(C)NCC(O)COc1cccc2ccccc12` (stereo not given) [Propranolol hydrochloride], the “LC3 puncta (log2)” value came to 1.08.

On to `O=[N+]([O-])c1cccc2c(Br)[nH]nc12` [3-Bromo-7-nitroindazole], for which the “LC3 puncta (log2)” value was determined as 0.697.

On to `C/N=C(/NC#N)NCCSCc1csc(NC(=N)N)n1` [Tiotidine], for which the “LC3 puncta (log2)” value was determined as 0.667.

Turning to `c1cc2c(cc1C1CCCCC1)c1c3n2CCNC3CCC1` (stereo not given) [Tetrindole mesylate], the “LC3 puncta (log2)” value was found to be 0.836.

For the compound `Brc1c(NC2=NCCN2)ccc2nccnc12`, the “LC3 puncta (log2)” value is 0.713.

Take `COC(=O)/C=C/c1cc(O)ccc1O` [Methyl 2,5-dihydroxycinnamate]: the “LC3 puncta (log2)” value is 0.332.

For the compound `O=S(=O)(c1cccc2c(Cl)cccc12)N1CCCNCC1` [ML 9 hydrochloride], the “LC3 puncta (log2)” value stood at 0.383.

Take `CC12CC3CC(C)(C1)CC(N)(C3)C2` [Memantine hydrochloride]: the “LC3 puncta (log2)” value is 0.723.
